The campaign covered roughly 110,000 compounds. About 230 (0.21%) showed an effect of 50% or more. The sample as a whole holds a higher share of strong results than the screen did.
biological target: DPAP1 (Plasmodium falciparum, UniProt Q8IIJ9); assay: primary screen, percent inhibition; read by cleavage of a fluorogenic dipeptide substrate; higher = more effect of the substance; parameters: species or system P. falciparum D10 trophozoite lysates; single well
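Further: 30 min substrate incubation versus DMSO and 10 µM JCP410 controls.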

Sequence of DPAP1 (Q8IIJ9 whole entry, looked up): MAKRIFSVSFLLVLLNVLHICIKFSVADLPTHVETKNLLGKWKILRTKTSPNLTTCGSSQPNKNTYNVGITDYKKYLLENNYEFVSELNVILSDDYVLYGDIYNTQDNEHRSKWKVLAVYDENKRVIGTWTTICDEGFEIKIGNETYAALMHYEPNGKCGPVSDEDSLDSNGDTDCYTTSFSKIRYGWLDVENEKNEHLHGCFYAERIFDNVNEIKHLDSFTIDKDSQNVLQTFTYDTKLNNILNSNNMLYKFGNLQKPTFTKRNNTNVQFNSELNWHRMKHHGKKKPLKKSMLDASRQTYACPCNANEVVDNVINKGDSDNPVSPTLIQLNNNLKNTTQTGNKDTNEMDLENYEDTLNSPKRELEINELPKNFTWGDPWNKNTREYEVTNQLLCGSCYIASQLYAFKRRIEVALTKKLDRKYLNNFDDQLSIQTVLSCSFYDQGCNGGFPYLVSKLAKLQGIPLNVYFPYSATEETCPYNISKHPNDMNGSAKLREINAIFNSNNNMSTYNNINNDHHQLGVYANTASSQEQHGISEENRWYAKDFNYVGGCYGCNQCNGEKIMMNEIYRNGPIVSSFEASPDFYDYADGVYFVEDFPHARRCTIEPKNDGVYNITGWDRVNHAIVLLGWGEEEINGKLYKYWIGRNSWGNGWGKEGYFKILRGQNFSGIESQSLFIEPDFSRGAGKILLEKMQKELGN

Point of comparison: `O=C(Cc1nnc(-c2ccc(Br)cc2)o1)NC1CCN(Cc2ccccc2)CC1`, “% Inhibition @ 10 uM” value 2.28%. Against it:
- COc1ccccc1CC(=N)NOC(=O)c1ccccc1OC — higher, 5.37%
- Cc1ccc(C2CC(=O)N3CN(CCc4ccccc4)CSC3=C2C#N)cc1 (stereo not shown) — higher, 64%
- N#CC1=C2SCN(CCN3CCOCC3)CN2C(=O)CC1c1ccc(F)cc1 (stereo not shown) — higher, 49.5%
- N#CC1=C2SCN(CCc3ccccc3)CN2C(=O)CC1c1cccs1 (stereo not shown) — higher, 42.6%
- N#CC1=C2SCN(CCc3ccccc3)CN2C(=O)CC1c1ccc(F)cc1 (stereo not shown) — higher, 51.6%
- O=C(N/C(=C\c1ccco1)C(=O)N1CCN(C/C=C/c2ccccc2)CC1)c1ccccc1 — lower, 2.09%
- COc1ccc(C2N=C(NO)c3ccccc3N2)cc1 (stereo not shown) — lower, -0.424%
- CC(C)CSc1nc(N)c2c3c(sc2n1)CCC3 — higher, 81.4%
- CCCSc1nc(N)c2c3c(sc2n1)CCCC3 — higher, 10.6%
- C=C(C)CSc1nc(N)c2c3c(sc2n1)CCC3 — higher, 4.37%
- COc1ccccc1CNC(=O)Nc1cn(CC(C)C)c(=O)c2ccccc12 — lower, -4.21%
- CC(C)CCNC(=O)c1nnc(-c2ccccc2)o1 — lower, -3.34%
- CCOC(=O)c1sc(C)c2c(O)nc(-c3ccccc3)nc12 — lower, -1.47%
- CCOC(=O)c1sc(-c2ccccc2)nc1O — higher, 66.9%
- CCOC(=O)c1sc(-c2ccccc2)nc1-c1ccc([N+](=O)[O-])cc1 — higher, 2.86%
- c1ccc(CC2CCN(Cc3ccco3)CC2)cc1 — lower, -2.56%
- COc1ccc(-c2cc(-c3ccccc3)nc(N3CCOCC3)n2)cc1OC — lower, -2.6%
- Cc1nsc2ccc(Cl)cc12 — higher, 55%
- Cc1nsc2ccc3ccccc3c12 — higher, 3.36%
- Cc1nsc2ccc3sccc3c12 — lower, 1.72%
- COc1ccc(-c2noc(CCC(=O)NCc3cc(OC)ccc3OC)n2)cc1 — lower, 0.675%
- Cc1ccc(-c2noc(CCC(=O)NCc3ccc(F)cc3Cl)n2)cc1 — lower, -0.999%
- COc1ccc(-c2noc(CCC(=O)NCc3ccc(F)cc3Cl)n2)cc1 — higher, 60.3%
- COCCNc1nc2c(S(=O)(=O)c3ccccc3)nnn2c2ccsc12 — lower, -0.256%
- CCc1c(C)sc(NC(=O)Cc2ccc(OC)c(OC)c2)c1C(N)=O — higher, 16.2%
- CCOC(=O)c1cc(-c2ccccc2)n(CCC(=O)N2CCCC(C)C2)c1C (stereo not shown) — lower, 1.2%
- COc1ccccc1CNC(=O)c1cccc(Br)c1 — lower, -4.15%
- N#Cc1cc2c(N)c(C(=O)c3ccc(Br)cc3)sc2nc1N — higher, 2.7%
- O=C(NCC1CCCO1)C1CCC(CNS(=O)(=O)c2cccc3nsnc23)CC1 (stereo not shown) — higher, 4.54%
- Cc1ccc(NC(=O)COc2ccc(C)cc2C)cc1 — lower, -8.06%
- Cc1cccc(NC(=O)COc2ccc(C)cc2C)c1 — lower, -2.32%
- Cc1ccc(OCC(=O)Nc2ccccc2)c(C)c1 — higher, 78%
- COc1ccc(NC(=O)c2ccc(C)c(Br)c2)cc1 — higher, 2.42%
- Cc1c(CNC2CCCc3ccccc32)c(C(=O)O)c(C)n1Cc1ccc(F)cc1 (stereo not shown) — lower, -5.49%
- Cc1cccc(Oc2nc3c(C)cccn3c(=O)c2/C=C(\C#N)C(=O)NCC2CCCO2)c1 (stereo not shown) — lower, -9.06%
- C=CCN1C(=O)C(CC(=O)NCC)S/C1=N\c1cccc2ccccc12 (stereo not shown) — lower, 0.512%
- CCOC(=O)/C(C#N)=C/c1c(Oc2cccc(C)c2C)nc2ccccn2c1=O — higher, 77.8%
- COC(=O)/C(C#N)=C/c1c(Oc2cccc(C)c2C)nc2ccccn2c1=O — lower, -5.1%
- CCNC(=O)/C(C#N)=C/c1c(Oc2cc(C)ccc2C(C)C)nc2ccccn2c1=O — higher, 75.9%
- CCOC(=O)/C(C#N)=C/c1c(Oc2ccccc2OC)nc2ccccn2c1=O — lower, -5.1%
- Cc1ccc(C(C)C)c(Oc2nc3ccccn3c(=O)c2/C=C(\C#N)C(=O)NCc2ccccc2)c1 — lower, -1.43%
- CNC(=O)/C(C#N)=C/c1c(Oc2cc(C)ccc2C(C)C)nc2ccccn2c1=O — higher, 17%
- Cc1cc(C)c2c(n1)SCC(=O)N2CC(=O)NCc1cccc(Cl)c1 — lower, -6.01%
- COCCN(Cc1ccco1)C(=O)c1cc2c(Cl)nc3ccccc3c2s1 — higher, 3.88%
- Cc1ccc(-c2nnc(SCC(=O)N3CCC(C)CC3)o2)cc1C — lower, 1.3%
- COc1ccc(CN2CCN(Cc3cccc(F)c3)CC2)c(OC)c1OC — higher, 5.99%
- Cc1cccc(Oc2nc3ccccn3c(=O)c2/C=C(\C#N)c2nc3ccccc3[nH]2)c1 — higher, 6.78%
- Cc1cc(Oc2nc3ccccn3c(=O)c2/C=C(\C#N)c2nc3ccccc3[nH]2)ccc1Cl — higher, 92.2%
- N#C/C(=C\c1c(Oc2ccccc2Cl)nc2ccccn2c1=O)c1nc2ccccc2[nH]1 — lower, -1.86%
- COc1ccc(-c2nc(CSc3nnc(C)n4c3cc3oc(C)cc34)c(C)o2)cc1 — higher, 3.61%
- Cc1cc(C)c(S(=O)(=O)N2CCN(c3ccc(F)cc3)CC2)c(C)c1 — lower, -6.86%
- CN(c1ccc(C(=O)Nc2ccc(F)cc2)cc1)S(=O)(=O)c1ccccc1 — lower, -7.56%
- CCc1c(C)sc(NC(=O)COc2ccc(F)cc2)c1C#N — lower, 0.777%
- Cc1sc(NC(=O)COc2ccc(Cl)cc2Cl)c(C#N)c1C — lower, 1.25%
- Cc1sc(NC(=O)COc2ccc(F)cc2F)c(C#N)c1C — higher, 93.9%
- CCCNC(=O)c1cc2ncc(Br)cn2n1 — lower, 1.04%
- O=C(Nc1ccc(Br)cn1)c1cc2n(n1)C(C(F)(F)F)CC(c1ccccc1)N2 (stereo not shown) — higher, 50.4%
- O=C(O)c1cc2n(n1)C(C(F)(F)F)CC(c1ccccc1)N2 (stereo not shown) — lower, -1.32%
- O=C(Nc1cccnc1)c1cc2n(n1)C(C(F)(F)F)CC(c1ccc(Br)cc1)N2 (stereo not shown) — higher, 2.99%
- CP(=O)(O)c1nc2ccccc2s1 — lower, -2.44%
- c1ccc(CN2CCn3c4c(c5ccccc53)CCCC42)cc1 (stereo not shown) — lower, -1.25%
- C1=C(c2ccc3c(c2)c2c4n3CCN(Cc3ccccc3)C4CCC2)C2CCN1CC2 (stereo not shown) — higher, 70.5%
- Cc1ccc2c(c1)c1c3n2CCN(Cc2ccccc2)C3CCC1 (stereo not shown) — lower, 1.26%

— PMC6919601, “Identification of Plasmodium dipeptidyl aminopeptidase allosteric inhibitors by high throughput screening” (PLoS ONE, 2019)
